Activity calls are given as the source filed them.
Experiments:
[1] = optical density shifts of acrAB sulA E. coli – strain DRC41, OD650, 48 h, E. coli filamentation inducer project, primary screen (AID 1152); conditions: higher = more signal, called active from +8 up or from −8 down;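 also: E. coli MC1000 strain DRC41 lacking acrAB efflux pump and sulA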
[2] = probe aLefty1 binding on compound microarray – biochemical, small-molecule microarray, 635/667 nm fluorescence, primary screen (AID 1153); conditions: higher = more signal;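 also: score merges spot fluorescence with signal-to-noise ratio from the scanned slide images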
[3] = plasmodial surface anion channel blockers, osmotic lysis – cell-based, P. falciparum Indochina, OD700, 1 h, primary screen (AID 1154); conditions: P. falciparum Indochina infected RBC osmotic lysis, higher = more signal, called active from +8 up or from −8 down
[4] = plasmodial surface anion channel blockers, osmotic lysis – cell-based, P. falciparum Indochina, OD700, 2 h, primary screen (AID 1155);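 also: lysis reports solute entry through the parasite surface anion channel PSAC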; conditions: P. falciparum Indochina infected erythrocytes, higher = more signal, called active from +8 up or from −8 down
[5] = changes in parasitized red cell lysis, either direction – P. falciparum Indochina, OD700, 3 h, PSAC antagonist project, primary screen (AID 1156); conditions: P. falciparum-infected erythrocytes, osmotic lysis, higher = more signal, called active from +8 up or from −8 down
[6] = plasmodial surface anion channel blockers, osmotic lysis – cell-based, P. falciparum Indochina, OD700, 18 h, primary screen (AID 1157); conditions: P. falciparum Indochina infected erythrocytes, osmotic lysis OD700, 18 h; higher = more signal, called active from +8 up or from −8 down
[7] = S6 kinase pathway phospho-S6 level changes – cell-based, A549, cytoblot, luminescence, serum-stimulated, primary screen (AID 1158); conditions: 5 h, higher = more signal;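 also: serum-stimulated A549 lung adenocarcinoma cells; signal is phosphorylated S6 detected by cytoblot immunostaining with HRP secondary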
[8] = molecular target: NADPH oxidase 2 (Homo sapiens) (UniProt P04839); test: compounds shifting NOX2 Amplex Red fluorescence – cell-based, HEK293-NOX2, PMA-stimulated, NOX inhibitor project, primary screen (AID 1159); conditions: 45 min, higher = more signal, called active from +8 up or from −8 down; also: test concentration not given here
[9] = molecular target: NADPH oxidase 4 (Homo sapiens) (UniProt Q9NPH5); test: compounds shifting NOX4 Amplex Red fluorescence – cell-based, HEK293-NOX4, tetracycline-induced, NOX inhibitor project, primary screen (AID 1160); conditions: HEK293-NOX4, Amplex Red H2O2 fluorescence, 45 min; higher = more signal, called active from +8 up or from −8 down
[10] = molecular target: NADPH oxidase 5 (Homo sapiens) (UniProt Q96PH1); test: compounds shifting NOX5 Amplex Red fluorescence – cell-based, HEK293-NOX5, NOX inhibitor project, primary screen (AID 1161); conditions: HEK293-NOX5, ionomycin, 45 min, higher = more signal
[11] = compound effects on lung adenocarcinoma cell viability – A549, calcein-AM fluorescence, 48 h, basal, profiling panel (AID 1162); conditions: higher = more signal; also: test concentration not given here
[12] = compound effects on differentiated 3T3-L1 adipocyte viability – cell-based, 3T3-L1 adipocytes, calcein-AM fluorescence, 48 h, basal, profiling panel (AID 1163); conditions: 3T3-L1 adipocytes viability, higher = more signal; also: test concentration not given here
[13] = compound effects on hepatocellular carcinoma cell viability – HepG2, calcein-AM fluorescence, 48 h, basal, profiling panel (AID 1164); conditions: higher = more signal; also: test concentration not given here
[14] = compound effects on multiple myeloma cell viability – MM1S, calcein-AM fluorescence, 48 h, basal, profiling panel (AID 1165); conditions: higher = more signal; also: test concentration not given here
[15] = calcein-AM signal in unstimulated myeloma cells – cell-based, calcein-AM fluorescence, 48 h, PK04 Diversity Set, profiling panel (AID 1166); conditions: RPMI8226 myeloma viability, higher = more signal;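 also: cells grown under basal conditions without added stimulus; test concentration not given here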
[16] = JC-1 mitochondrial signal, unstimulated HepG2 cells – cell-based, JC-1 fluorescence, 24 h, 100 nL compound, profiling panel (AID 1167); conditions: HepG2 mitochondrial potential, higher = more signal; also: test concentration not given here
[17] = JC-1 mitochondrial signal, unstimulated adipocytes – cell-based, JC-1 fluorescence, 3T3-L1 adipocytes, 24 h, 100 nL compound, profiling panel (AID 1168); conditions: JC-1 mitochondrial fluorescence, higher = more signal, called active from +8 up or from −8 down; also: test concentration not given here
[18] = JC-1 mitochondrial signal, unstimulated myeloma cells – cell-based, JC-1 fluorescence, RPMI8226, 24 h, 100 nL compound, profiling panel (AID 1169); conditions: JC-1 mitochondrial potential fluorescence, higher = more signal; also: test concentration not given here
[19] = JC-1 mitochondrial signal, unstimulated MM1S myeloma – cell-based, JC-1 fluorescence, 24 h, 100 nL compound, profiling panel (AID 1170); conditions: MM1S mitochondrial potential, higher = more signal; also: test concentration not given here
[20] = resazurin metabolic signal in A549 cells – cell-based, resazurin fluorescence, 24 h, PK04 Diversity Set, profiling panel (AID 1171); conditions: A549 viability, higher = more signal, called active from +8 up or from −8 down; also: test concentration not given here

NADPH oxidase 5 (Homo sapiens), sequence (Q96PH1 whole entry, looked up): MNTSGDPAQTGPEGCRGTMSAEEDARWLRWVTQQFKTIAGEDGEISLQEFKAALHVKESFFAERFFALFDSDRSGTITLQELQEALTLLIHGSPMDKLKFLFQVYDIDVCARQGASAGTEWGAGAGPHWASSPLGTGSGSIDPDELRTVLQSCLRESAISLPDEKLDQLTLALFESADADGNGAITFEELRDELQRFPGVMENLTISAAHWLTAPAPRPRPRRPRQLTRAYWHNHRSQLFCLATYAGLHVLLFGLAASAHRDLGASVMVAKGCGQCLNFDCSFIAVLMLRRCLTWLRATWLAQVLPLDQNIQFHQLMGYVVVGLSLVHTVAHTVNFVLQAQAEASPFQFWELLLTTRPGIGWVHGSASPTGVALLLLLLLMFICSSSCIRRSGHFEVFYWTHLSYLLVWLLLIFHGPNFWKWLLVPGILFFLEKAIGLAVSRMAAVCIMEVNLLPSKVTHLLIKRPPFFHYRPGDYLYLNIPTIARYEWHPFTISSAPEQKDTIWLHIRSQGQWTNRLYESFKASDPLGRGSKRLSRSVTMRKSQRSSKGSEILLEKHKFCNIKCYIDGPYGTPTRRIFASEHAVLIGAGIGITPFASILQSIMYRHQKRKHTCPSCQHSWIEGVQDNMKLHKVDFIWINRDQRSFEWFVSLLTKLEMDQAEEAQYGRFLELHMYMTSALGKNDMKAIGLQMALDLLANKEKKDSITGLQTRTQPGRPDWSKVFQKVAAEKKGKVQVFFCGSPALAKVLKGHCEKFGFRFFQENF
NADPH oxidase 2 (Homo sapiens), sequence (P04839 whole entry, looked up): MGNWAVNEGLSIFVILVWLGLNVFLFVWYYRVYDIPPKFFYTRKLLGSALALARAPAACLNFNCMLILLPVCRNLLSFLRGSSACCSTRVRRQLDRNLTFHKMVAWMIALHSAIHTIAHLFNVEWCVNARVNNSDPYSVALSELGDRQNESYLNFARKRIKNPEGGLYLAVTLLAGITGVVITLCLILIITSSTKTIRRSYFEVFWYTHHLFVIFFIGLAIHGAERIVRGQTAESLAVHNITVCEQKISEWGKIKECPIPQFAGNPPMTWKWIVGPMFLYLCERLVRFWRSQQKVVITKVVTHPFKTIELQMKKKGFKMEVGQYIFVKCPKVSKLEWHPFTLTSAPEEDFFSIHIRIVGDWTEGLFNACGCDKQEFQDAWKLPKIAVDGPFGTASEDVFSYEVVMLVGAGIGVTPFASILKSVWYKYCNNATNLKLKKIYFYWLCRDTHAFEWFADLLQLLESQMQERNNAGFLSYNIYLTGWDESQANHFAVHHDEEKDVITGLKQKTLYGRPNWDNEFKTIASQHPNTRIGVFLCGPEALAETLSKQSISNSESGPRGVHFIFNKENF
NADPH oxidase 4 (Homo sapiens), sequence (Q9NPH5 whole entry, looked up): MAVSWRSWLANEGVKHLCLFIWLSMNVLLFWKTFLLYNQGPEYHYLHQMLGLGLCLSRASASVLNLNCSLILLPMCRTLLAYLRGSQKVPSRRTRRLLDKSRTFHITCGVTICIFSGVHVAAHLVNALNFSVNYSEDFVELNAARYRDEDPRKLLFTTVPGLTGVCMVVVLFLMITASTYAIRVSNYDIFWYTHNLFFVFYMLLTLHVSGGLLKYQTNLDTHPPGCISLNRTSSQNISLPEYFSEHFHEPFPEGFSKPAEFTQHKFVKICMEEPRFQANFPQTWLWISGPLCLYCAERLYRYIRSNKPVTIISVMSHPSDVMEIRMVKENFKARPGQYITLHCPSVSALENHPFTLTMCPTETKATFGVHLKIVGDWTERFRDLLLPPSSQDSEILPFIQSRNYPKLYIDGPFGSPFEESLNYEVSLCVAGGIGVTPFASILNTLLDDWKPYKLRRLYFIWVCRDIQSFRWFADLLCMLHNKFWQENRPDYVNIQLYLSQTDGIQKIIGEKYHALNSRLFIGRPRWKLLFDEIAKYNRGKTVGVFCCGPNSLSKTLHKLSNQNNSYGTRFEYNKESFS

| Structure (SMILES) | z-score [1] | composite z-score [2] | z-score [3] | z-score [4] | z-score [5] | z-score [6] | z-score [7] | z-score [8] | z-score [9] | z-score [10] | z-score [11] | z-score [12] | z-score [13] | z-score [14] | z-score [15] | z-score [16] | z-score [17] | z-score [18] | z-score [19] | z-score [20] |
| --- | --- | --- | --- | --- | --- | --- | --- | --- | --- | --- | --- | --- | --- | --- | --- | --- | --- | --- | --- | --- |
| CCCC=C(CCC)[C@@H](NC(=O)CCc1ccccc1)c1ccc(C(F)(F)F)cc1 | -1.56 (inactive) | 0.73 | 1.71 (inactive) | 0.542 (inactive) | 1.8 (inactive) | 1.01 (inactive) | 0.697 | -0.975 (inactive) | -1.6 (inactive) | 2.78 | -0.894 | -0.265 | -0.481 | -1.2 | -2.01 | 2.18 | -0.933 (inactive) | -0.0403 | -0.774 | 0.569 (inactive) |
| O=C1C[C@@](C(=O)NCC(F)(F)F)(c2ccc([N+](=O)[O-])cc2)[C@@H](c2ccc(CO)cc2)N1CC12CC3CC(CC(C3)C1)C2 | -0.0809 (inactive) | 0.282 | 5.86 (inactive) | 0.525 (inactive) | 2.97 (inactive) | -0.092 (inactive) | 2.16 | -0.178 (inactive) | -3.52 (inactive) | -5.17 | -1.8 | 1.4 | -1.57 | -2.72 | -4.39 | -1.09 | -1.29 (inactive) | -1.04 | -0.0442 | -2.08 (inactive) |
| O=C1[C@@H]2[C@@H](CC(COc3ccccc3)=C3[C@@H](CCc4ccccc4)OB(O)C[C@@H]32)C(=O)N1Cc1ccccc1 | -1.45 (inactive) | 0.0089 | 11.2 (active) | 2.04 (inactive) | -0.791 (inactive) | 0.82 (inactive) | 0.17 | -0.0449 (inactive) | -0.128 (inactive) | -0.199 | -0.607 | -0.141 | -0.752 | -3.22 | -4.09 | -0.851 | 0.453 (inactive) | -1.07 | 0.253 | -0.0787 (inactive) |
| COc1cc(NN2C(C(O)C3CCCCC3)C=CC3C(=O)N(c4ccccc4)C(=O)C32)cc(OC)c1OC (stereo not given) | -1.02 (inactive) | -0.441 | 1.73 (inactive) | -0.35 (inactive) | 1.36 (inactive) | -1.16 (inactive) | 1.37 | -3.07 (inactive) | -5.15 (inactive) | -5.24 | -0.278 | 0.0809 | 0.736 | -0.434 | -1.8 | -1.08 | 0.0506 (inactive) | -0.741 | 0.439 | -1.37 (inactive) |
| C=CCC(OC(C)=O)[C@@H]1[C@@H](N(Cc2ccc(-c3ccccc3)cc2)C(=O)Cc2ccc(F)cc2)c2cc(OCCCO)ccc2N1C(=O)Cc1ccc2ccccc2c1 (stereo not given in full) | 0.882 (inactive) | 0.0774 | 1.84 (inactive) | 0.791 (inactive) | -0.205 (inactive) | 0.381 (inactive) | -0.199 | 0.587 (inactive) | 0.512 (inactive) | 1.88 | 0.234 | -0.246 | 0.646 | -0.177 | 0.0473 | 2.19 | -0.321 (inactive) | -0.909 | 0.89 | 1.05 (inactive) |
| O=C1C2C=CC(C(O)c3cc(C(F)(F)F)cc(C(F)(F)F)c3)N(Nc3ccccc3F)C2C(=O)N1c1ccccc1 (stereo not given) | -2.27 (inactive) | 1.01 | 4.38 (inactive) | 1.93 (inactive) | -3.51 (inactive) | 2.35 (inactive) | -0.746 | -0.648 (inactive) | -4.37 (inactive) | -1.58 | -1.28 | -0.599 | -3.36 | -3.6 | -4.08 | -3.93 | 0.0394 (inactive) | -1.11 | -0.964 | -0.648 (inactive) |
| Cc1ccc(S[C@]2(C(=O)NC(C)C)CC(=O)N(Cc3ccccc3Cl)[C@@H]2c2ccc(CO)cc2)cc1 | -1.03 (inactive) | 0.0509 | 3.11 (inactive) | 0.0285 (inactive) | 1.5 (inactive) | 0.253 (inactive) | -0.026 | -0.984 (inactive) | -1.19 (inactive) | -0.486 | 0.175 | 0.35 | -0.12 | -0.387 | -2.06 | -0.142 | -0.397 (inactive) | -0.0618 | 0.551 | 0.232 (inactive) |
| COCC(=C=CC[C@@H](O)c1cccc(OCCO)c1)CCO | 0.355 (inactive) | 0.0091 | 2.3 (inactive) | 0.152 (inactive) | 0.691 (inactive) | 0.135 (inactive) | -0.094 | -0.274 (inactive) | -0.761 (inactive) | -0.334 | 0.611 | 0.314 | 0.356 | 0.55 | -0.0681 | 0.00786 | 0.176 (inactive) | 1.15 | -0.447 | 0.0444 (inactive) |
| CN(C)CCCNC(=O)[C@@H]1c2ccccc2C(=O)N(C2CCCCC2)[C@H]1c1ccc(CO)cc1 | 0.196 (inactive) | 0.2 | 1.1 (inactive) | -0.541 (inactive) | 1.67 (inactive) | 0.253 (inactive) | 0.189 | 0.2 (inactive) | 0.197 (inactive) | -0.301 | 0.634 | -0.318 | 0.821 | -0.592 | -0.514 | 2.43 | 0.626 (inactive) | 0.363 | -0.243 | 0.887 (inactive) |

— PubChem BioAssay
